These results are taken from PubChem BioAssay (NCATS).

Records with an inconclusive call do not appear. Calls of active or inactive are those of the source. Unless noted, the call rests on the fitted dose curve; in most records, active means well fitted inhibition curve with a large enough effect; inconclusive means small, poorly fitted or top-dose-only effect; inactive means flat fitted curve, though single readings scatter.

Assay [1] addresses Cytochrome P450 1A2 (Homo sapiens) (UniProt P05177). The assay can be described thus: p450-cyp1a2 (AID 410; calls by dose curve). The note with it: recombinant CYP1A2, luciferin-ME demethylation, luminescence; series mostly up to 25.6 µM. An outline of the steps: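 20nM CYP1A2 with 100uM Luciferin-ME (at Km) in 100mM KPO4; compound preincubated 10 min, NADPH regeneration added, 60 min at room temperature. Luciferin quantified by luminescence after detection reagent; normalized to 57 uM furafylline.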

Another assay concerns 3D7. The assay is described as follows: qHTS profiling for inhibitors of Plasmodium falciparum proliferation (AID 504749). Further: nearly all actives have a fitted effect of over 60% in size. The note with it: P. falciparum in erythrocytes, SYBR Green DNA, 72 h; series mostly up to 12.8 µM. An outline of the steps:
(§1)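 Infected RBCs, 0.3% parasitemia/2.5% Hct final; cpd 72 h, 37 C, 5% CO2; lysis buffer with saponin/triton/SYBR Green I, o/n RT dark; FI 485/535; norm. to artemisinin (0.29 uM) and DMSO.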
(In qHTS, concentration-response curves come from the screen itself.)

The test system of the next assay is ATS189. The description is as above. The settings on record: P. falciparum in erythrocytes, SYBR Green DNA, 72 h; series mostly up to 12.8 µM. An outline of the steps: as §1
A further assay has as its system CP192. The assay is described as above. The note with it: P. falciparum in erythrocytes, SYBR Green DNA, 72 h; series mostly up to 12.8 µM. An outline of the steps:
as §1

The test system of another assay is CP250. The assay is described as above. The note with it: P. falciparum in erythrocytes, SYBR Green DNA, 72 h; series mostly up to 12.8 µM. An outline of the steps:
as §1

For a further assay, the system named is DIV30. Described as above. The note with it: P. falciparum in erythrocytes, SYBR Green DNA, 72 h; series mostly up to 12.8 µM. The essentials: as §1
The next assay concerns JCK. The assay is described as above. The settings on record: P. falciparum in erythrocytes, SYBR Green DNA, 72 h; series mostly up to 12.8 µM. An outline of the steps:
as §1

The test system of another assay is PAD. The description is as above. The note with it: P. falciparum in erythrocytes, SYBR Green DNA, 72 h; series mostly up to 12.8 µM. The essentials:
as §1

Another assay relates to PC26. The assay is described as above. The note with it: P. falciparum in erythrocytes, SYBR Green DNA, 72 h; series mostly up to 12.8 µM. The essentials:
as §1

A further assay deals with SC27B. Described as above. The note with it: P. falciparum in erythrocytes, SYBR Green DNA, 72 h; series mostly up to 12.8 µM. An outline of the steps: as §1
Another assay has as its system TAB109. The description is as above. The settings on record: P. falciparum in erythrocytes, SYBR Green DNA, 72 h; series mostly up to 12.8 µM. The essentials: as §1
In a further assay the test system is CP185. Described as above. The settings on record: P. falciparum in erythrocytes, SYBR Green DNA, 72 h; series mostly up to 12.8 µM. The essentials: as §1
A further assay has as its system CP238. The description is as above. The settings on record: P. falciparum in erythrocytes, SYBR Green DNA, 72 h; series mostly up to 12.8 µM. An outline of the steps:
as §1

The subject of a further assay is CP262. The assay is described as above. The settings on record: P. falciparum in erythrocytes, SYBR Green DNA, 72 h; series mostly up to 12.8 µM. The essentials:
as §1

In a further assay the test system is CP315. The assay is described as above. The settings on record: P. falciparum in erythrocytes, SYBR Green DNA, 72 h; series mostly up to 12.8 µM. An outline of the steps:
as §1

A further assay has as its system AA1029. Described as above. The settings on record: P. falciparum in erythrocytes, SYBR Green DNA, 72 h; series mostly up to 12.8 µM. An outline of the steps: as §1
The next assay concerns CP201. The assay is described as above. The settings on record: P. falciparum in erythrocytes, SYBR Green DNA, 72 h; series mostly up to 12.8 µM. The essentials:
as §1

A further assay relates to CP265. The description is as above. The note with it: P. falciparum in erythrocytes, SYBR Green DNA, 72 h; series mostly up to 12.8 µM. An outline of the steps: as §1
In another assay the test system is CP268. Described as above. The note with it: P. falciparum in erythrocytes, SYBR Green DNA, 72 h; series mostly up to 12.8 µM. The essentials: as §1
A further assay has as its system CP291. Described as above. The note with it: P. falciparum in erythrocytes, SYBR Green DNA, 72 h; series mostly up to 12.8 µM. An outline of the steps:
as §1
Potency means the concentration at half of the fitted maximal effect.

Cytochrome P450 1A2 (Homo sapiens), sequence (P05177 whole entry, looked up): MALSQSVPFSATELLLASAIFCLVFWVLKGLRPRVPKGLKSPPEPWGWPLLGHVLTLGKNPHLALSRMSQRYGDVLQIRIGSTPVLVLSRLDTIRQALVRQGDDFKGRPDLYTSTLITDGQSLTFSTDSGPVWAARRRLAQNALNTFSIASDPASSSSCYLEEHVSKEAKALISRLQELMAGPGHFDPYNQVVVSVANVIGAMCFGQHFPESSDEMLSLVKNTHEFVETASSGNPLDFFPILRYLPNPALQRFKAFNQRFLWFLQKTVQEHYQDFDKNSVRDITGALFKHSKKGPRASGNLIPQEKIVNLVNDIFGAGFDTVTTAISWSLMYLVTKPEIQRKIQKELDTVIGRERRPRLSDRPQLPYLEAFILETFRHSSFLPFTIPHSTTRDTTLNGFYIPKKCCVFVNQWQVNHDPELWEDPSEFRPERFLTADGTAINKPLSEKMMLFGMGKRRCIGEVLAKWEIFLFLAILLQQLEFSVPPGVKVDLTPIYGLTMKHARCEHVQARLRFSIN

In the case of `CCC(=O)O[C@@H]1[C@H](C)O[C@H](O[C@H]2[C@@H](N(C)C)[C@H](O)[C@@H](O[C@@H]3[C@@H](CC=O)C[C@@H](C)[C@@H](O)/C=C\C=C/C[C@@H](C)OC(=O)C[C@@H](OC(=O)CC)[C@H]3OC)O[C@H]2C)C[C@]1(C)O`, the Potency result (in assay [1]; in the assay on 3D7; with ATS189; with CP192; in the assay on CP250; with DIV30) was “inactive” each time. The Potency entry in the assay with JCK, in the assay with PAD, in the assay on PC26 and with SC27B was “inactive” each time.

For the molecule `CCOC(=O)Oc1c(OC)cc(C(=O)O[C@H]2C[C@H]3CN4CCc5c([nH]c6cc(OC)ccc56)[C@@H]4C[C@H]3[C@@H](C(=O)OC)[C@@H]2OC)cc1OC`, the Potency result in [1] was “inactive”. Moreover, the Potency in the assay with 3D7 is 3.16 µM (active); with DIV30, 7.21 µM (active); in the assay with PAD, 3.55 µM (active); with PC26, 5.73 µM (active); in the assay with TAB109, 3.55 µM (active).

For `NCC[C@H](O)C(=O)N[C@H]1C[C@@H](N)[C@@H](O[C@H]2O[C@@H](CN)[C@@H](O)[C@@H](O)[C@@H]2O)[C@@H](O)[C@@H]1O[C@H]1O[C@@H](CO)[C@@H](O)[C@@H](N)[C@@H]1O`, the Potency result in assay [1] was “inactive”.

As for `CCN(CC)[C@@H](C)CN1c2ccccc2Sc2ccccc21`, in assay [1], the Potency was 0.501 µM (active). The Potency result in the assay on CP185, with CP192, in the assay on CP238, in the assay on CP262, in the assay with CP315 and with DIV30 was “inactive” throughout. Further, the Potency entry with JCK and in the assay with PAD was “inactive” each time.

Take `CC[C@@H]1OC(=O)[C@H](C)[C@H](O[C@@H]2C[C@](C)(OC)[C@H](O)[C@H](C)O2)[C@H](C)[C@H](O[C@@H]2O[C@@H](C)C[C@@H](N(C)C)[C@@H]2O)[C@](C)(O)C[C@H](C)[C@@H]2N[C@H](COCCOC)O[C@H]([C@@H]2C)[C@]1(C)O`: the Potency result in assay [1] was “inactive”.

Turning to `CNCCC=C1c2ccccc2C=Cc2ccccc21`, in assay [1], the Potency is 6.31 µM (active).

Consider `NS(=O)(=O)c1cc2c(cc1C(F)(F)F)N[C@H](Cc1ccccc1)NS2(=O)=O`, for which, in assay [1], the Potency is 15.8 µM (active). Besides, the Potency entry with 3D7, in the assay with AA1029, in the assay with ATS189, with CP185, in the assay on CP192 and in the assay with CP201 was “inactive” each time. Moreover, the Potency entry in the assay with CP238, with CP250, with CP262, with CP265, in the assay with CP268 and in the assay with CP291 was “inactive” throughout. The Potency entry in the assay on CP315, in the assay on DIV30, with JCK, in the assay on PAD, in the assay with PC26 and in the assay on SC27B was “inactive” in each case. Moreover, the Potency result in the assay with TAB109 was “inactive”.

In the case of `C[N+]1(C)C[C@@H](O)C[C@@H]1C(=O)[O-]`, the Potency result in assay [1] was “inactive”.

As to `NC(=O)c1ccc[n+]([C@@H]2O[C@H](COP(=O)([O-])OP(=O)(O)OC[C@H]3O[C@@H](n4cnc5c(N)ncnc54)[C@@H](O)[C@@H]3O)[C@@H](O)[C@@H]2O)c1`, the Potency result (in assay [1]; with 3D7; with AA1029; in the assay with ATS189; with CP185; with CP192) was “inactive” in each case. In addition, the Potency entry in the assay with CP201, in the assay on CP238, in the assay on CP250, with CP262, in the assay on CP265 and in the assay with CP268 was “inactive” throughout. Further, the Potency entry with CP291, in the assay with CP315, in the assay on DIV30, with JCK, with PAD and in the assay with SC27B was “inactive” each time. In the assay with TAB109, the Potency entry was “inactive”.

As for `CC(=O)N[C@H](CS)C(=O)O`, in assay [1], the Potency result is “inactive”.

For `c1ccc2c3c([nH]c2c1)[C@@H]1[C@H]2CC[C@H]([C@H]4CCCN[C@H]42)N1CC3`, the Potency in [1] is 15.8 µM (active).

`CN(C)c1ccc(-c2nccc(NCc3ccccc3)n2)cc1`: the Potency in assay [1] is 1.26 µM (active).

Regarding `FC(F)(F)c1ccccc1-c1ccc2ncnc(NC3CCNCC3)c2c1`, in [1], the Potency is 20 µM (active).

With `CC[C@@H]1OC(=O)[C@H](C)[C@H](O[C@@H]2C[C@](C)(OC)[C@H](O)[C@H](C)O2)[C@H](C)[C@H](O[C@@H]2O[C@@H](C)C[C@@H](N(C)C)[C@@H]2O)[C@](C)(O)C[C@H](C)C(=NOCOCCOC)[C@H](C)[C@H](O)[C@]1(C)O`, the Potency result (in [1]; with 3D7; in the assay with AA1029; with ATS189; in the assay on CP185; in the assay with CP192) was “inactive” in each case. For the same molecule, the Potency entry with CP201, with CP238, in the assay on CP250, in the assay on CP262, in the assay on CP265 and with CP268 was “inactive” each time. Further, the Potency result in the assay on CP291, in the assay with DIV30, in the assay with JCK, in the assay with PAD, in the assay with PC26 and in the assay with SC27B was “inactive” each time. For the same molecule, in the assay with TAB109, the Potency entry is “inactive”.

As to `COC(=O)[C@@H]1[C@@H]2C[C@H]3c4[nH]c5cc(OC)ccc5c4CCN3C[C@@H]2C[C@H](OC(=O)/C=C\c2cc(OC)c(OC)c(OC)c2)[C@H]1OC`, the figures for the Potency in the assay with AA1029, in the assay on DIV30 and in the assay on PC26 were 3.16 µM (active), 5.1 µM (active) and 6.42 µM (active), respectively. The Potency result with CP185, in the assay with CP201 and in the assay on CP262 was “inactive” each time.

As for `CCO[C@H]1O[C@@H]([C@H](COCc2ccccc2)OCc2ccccc2)[C@@H](OCc2ccccc2)[C@H]1O`, the Potency entry in the assay with 3D7, in the assay with AA1029, in the assay with CP185, with CP192, in the assay on CP201 and in the assay on CP238 was “inactive” in each case. Besides, the Potency result in the assay on CP250, in the assay on CP262, with CP265, in the assay on CP268, in the assay with CP291 and in the assay on CP315 was “inactive” in each case. Also, the Potency result with JCK, with PAD, in the assay on SC27B and in the assay on TAB109 was “inactive” in each case.

With `O=C(O)COCCN1CCN([C@@H](c2ccccc2)c2ccc(Cl)cc2)CC1`, the Potency entry with 3D7, with AA1029, in the assay on ATS189, in the assay on CP185, with CP192 and with CP201 was “inactive” throughout. The Potency result in the assay on CP238, in the assay on CP250, in the assay with CP262, in the assay with CP265, with CP268 and in the assay with CP291 was “inactive” in each case. The Potency result in the assay on CP315, in the assay with DIV30, in the assay on JCK, with PAD, with PC26 and with SC27B was “inactive” in each case. In addition, in the assay on TAB109, the Potency result is “inactive”.
